Consider 41 molecules from article PMC9574860, “Chemical Toolkit for PARK7: Potent, Selective, and High-Throughput” (Journal of Medicinal Chemistry, 2022).

Molecules are shown by their SMILES. Among all 7,900 compounds or so, about 400 (5.1%) showed an effect of 50% or more. The list comes from a sample in which strong results are over-represented; it also holds similar structures and randomly drawn compounds.

Sequence of Parkinson's disease protein 7 (PARK7/DJ1) (Q99497 whole entry, looked up, the tested form may be a part): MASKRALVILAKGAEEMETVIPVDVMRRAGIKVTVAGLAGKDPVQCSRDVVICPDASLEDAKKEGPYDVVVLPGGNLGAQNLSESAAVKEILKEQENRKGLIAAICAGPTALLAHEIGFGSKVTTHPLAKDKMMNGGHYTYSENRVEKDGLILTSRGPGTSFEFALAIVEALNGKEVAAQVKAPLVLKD

This assay deals with Parkinson's disease protein 7 (PARK7/DJ1) (human, UniProt Q99497). The experiment in a line: primary screen, percent inhibition; read as competition with a fluorescent probe by fluorescence polarization; higher = more effect of the substance. To be noted: 100 µM. The procedure, abridged:
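Fluorescence-polarization probe displacement (JYQ-107, 20 nM final, 2 h) after 2 h preincubation of PARK7 (0.2 μM final) with each fragment at 100 μM final. Read-out ex/em 480/520 nm; remaining activity derived from FP signal loss relative to reference controls.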
On to `C=CC(=O)NCCN1C(=O)Cc2ccccc21`, for which the Inhibition % was 11%.
Regarding `O=C(CCl)c1cscn1`, the Inhibition % is 101%.
Regarding `O=C(CCl)Nc1ccc2c(c1)OC(F)(F)O2`, the Inhibition % amounted to 37.9%.
On to `C=CC(=O)N(C)C1CCN(c2ncnc3ccccc23)CC1`, for which the Inhibition % turned out to be 16.8%.
`CCN(C(=O)CCl)c1ccccc1`: the Inhibition % was 44.6%.
Take `O=C(CCl)Nc1cccc2cccc(C(=O)O)c12`: the Inhibition % came out at 11.2%.
The same measure for `O=c1cn[nH]c(S)n1`: 74.8%; for `CC(C)N(C)S(=O)(=O)c1ccc(NC(=O)CCl)cc1`: 83.8%.
The same measure for `COc1cccc(NC(=O)CCCl)c1`: 11.2%.
With `CNC1CCCN(C(=O)C=Cc2cncc(F)c2)C1` (centres unmarked), the Inhibition % worked out at 29.3%.
Consider `O=C(CCl)C1CCCN1C(=O)C(F)(F)F` (centres unmarked), for which the Inhibition % amounted to 80.8%.
Turning to `N#Cc1c(-c2ccccc2)nc(S)[nH]c1=O`, the Inhibition % is listed as 13.2%.
Turning to `COC1CCN(c2nc(C#N)ccc2C)CC1`, the Inhibition % amounted to 71.3%.
Regarding `N[C@@H]1CCN(C(=O)C=Cc2cc3ccccc3o2)C1`, the Inhibition % was determined as 18.2%.
For the molecule `O=C(Nc1ccccc1)c1cccnc1S`, the Inhibition % is listed as 3.52%.
Consider `C=CC(=O)NCc1cccc(C(=O)NC(C)(C)C)c1`, for which the Inhibition % worked out at 9.53%.
`c1csc(COCC2CO2)c1` (centres unmarked): the Inhibition % turned out to be 0.211%.
In the case of `O=C(CCl)Nc1ccccc1Oc1ccccc1`, the Inhibition % is on record as 6.38%.
The value for `O=C1OCCC1Sc1ccc2ccccc2n1` (centres unmarked) was -0.865%; that for `C=CC(=O)NC1CCOC2(CCSC2)C1` (centres unmarked) was 6.26%.
Turning to `O=C(CCl)Nc1ccon1`, the Inhibition % worked out at 14.8%.
Turning to `COc1cccc(C2CCCN2C(=O)CCl)c1` (centres unmarked), the Inhibition % is 2.56%.
`CCN(Cc1ccc(Cl)s1)C(=O)CCl`: the Inhibition % is reported as 9.61%.
The value for `Cl.NCc1cc(=O)[nH]c(S)n1` was 27.5%; that for `Cc1conc1NS(=O)(=O)c1cccc(S(=O)(=O)F)c1` was 99%; that for `N#Cc1cc(N)c2ccccc2n1` was 10.9%.
The value for `O=C(Nc1cccc(S(=O)(=O)F)c1)C1(CF)CCOCC1` was 95.3%; that for `Cn1c(S)nc2ccccc2c1=O` was 3.7%.
With `O=C(CCl)c1ccoc1`, the Inhibition % is listed as 76.6%.
The value for `CC(C)C(=O)Nc1ccc(CNC(=O)n2ccnc2)cc1` was 0.0136%; that for `O=S(=O)(F)c1cccnc1` was 17.7%; that for `CN(C(=O)CCCl)c1ccccc1` was 9.16%.
The value for `Cc1cc(C)cc(NC(=O)CCl)c1` was 11.3%; that for `O=C(O)c1ccc2c(=O)[nH]c(S)nc2c1` was 11.3%.
`COc1ccc(S(=O)(=O)F)cc1C(=O)O`: the Inhibition % is on record as 20.2%.
As to `N#Cc1ccnc(Cl)n1`, the Inhibition % was 3.95%.
Regarding `CCCn1nc2c(cc1=O)CN(C1CC(C)OC1=O)CC2` (centres unmarked), the Inhibition % amounted to 86.8%.
The value for `Cn1cnc2ccc(S(=O)(=O)F)cc21` was 43.4%; that for `O=C(C1CCOCC1)N1CCOC(CS(=O)(=O)F)C1` (centres unmarked) was 13.3%; that for `CC(NC(=O)Cn1cnc(C#N)n1)c1ccc(F)cc1F` (centres unmarked) was 1.26%.
As to `O=C(NCc1ccc(Cl)cc1)n1ccnc1`, the Inhibition % was -1.68%.
